Bioassay records as filed in PubChem.
BAZ2B block: qHTS Assay for Inhibitors of BAZ2B. AlphaScreen BAZ2B-H3K14Ac peptide displacement. Potency, µM (titrated, usually from 114 µM), for the others: at the top dose activity change, negative = inhibition, usual class: inhibitors. hit rate 4.4% among 360,000. AID 504333, 2011; also: % is scaled to controls: 0 for no effect and ±100 for the full control effect; nearly all actives have a fitted effect of over 60% in size
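Complex of BAZ2B and biotin-H3K14Ac (50 nM apiece) forms over 30 min at RT, then faces library compounds up to 110 uM for another 30 min; AlphaScreen beads added, 20 min dark incubation, luminescence read.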
PLK1 PBD block: qHTS for Inhibitors of PLK1-PDB (polo-like kinase 1 - polo-box domain): Primary Screen. Serine/threonine-protein kinase PLK1 (Homo sapiens), P53350. AID 720504, 2013. hit rate 2.8% among 360,000. Potency, µM, without a hit: max response, negative = inhibition, actives largely listed as inhibitors. Plk1 PBD binding of FITC phosphopeptide, fluorescence polarization; also: series mostly up to about 57 µM; % is scaled to controls: 0 for no effect and ±100 for the full control effect; nearly all actives have a fitted effect of over 65% in size
12-LOX inh: Primary qHTS assay for inhibitors of human arachidonate 12S-lipoxygenase (ALOX12): Round 2. Polyunsaturated fatty acid lipoxygenase ALOX12 (Homo sapiens), P18054. purified 12hLO, xylenol orange hydroperoxide absorbance. Potency, µM (highest dose often 108 µM), without a hit: top-dose activity change, negative = inhibition, actives largely listed as inhibitors. hit rate 1.1% among 580,000; also: % is scaled to controls: 0 for no effect and ±100 for the full control effect
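Purified human 12hLO at 150 nM in 25 mM Hepes, 0.01% Triton X-100, pH 7.0, preincubated 15 min at room temperature with compound. Reaction started with 40 uM arachidonic acid, 30 min at room temperature. Hydroperoxide measured by Fe-xylenol orange, 573/405 nm absorbance ratio.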
HP1b binding inh: HTS for Inhibitors of HP1-beta Chromodomain Interactions with Methylated Histone Tails | hit rate 0.56% among 390,000 | Potency, µM (highest dose often 114 µM), for inactives: at the top dose activity change, negative = inhibition, most hits filed as inhibitors | AlphaScreen HP1-beta / biotin-H3K9me3 peptide binding | Chromobox protein homolog 1 (Homo sapiens), P83916 | AID 540317, 2011; also: nearly all actives have a fitted effect of over 70% in size
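HP1-beta protein (50 nM final) preincubated 30 min at room temperature with biotinylated H3(1-18)K9me3 peptide (50 nM) in PBS pH 7.4, 0.01% Tween-20, then compound added for 30 min. AlphaScreen streptavidin donor/nickel chelate acceptor beads (10 ug/mL final), 30 min dark, luminescence read.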
G9a inh: qHTS Assay for Inhibitors of Histone Lysine Methyltransferase G9a | Histone-lysine N-methyltransferase EHMT2 (Homo sapiens), Q96KQ7 | G9a H3K9 monomethylation, AlphaScreen, 2 h | Potency, µM (doses to about 102 µM), without a hit: at the highest dose activity, negative = inhibition, most hits filed as inhibitors | hit rate 8.8% among 350,000 | AID 504332, 2011; also: % is scaled to controls: 0 for no effect and ±100 for the full control effect; nearly all actives have a fitted effect of over 75% in size
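Step 1: enzyme (final 20 nM) with compound, 15 min RT. Step 2: substrate peptide 500 nM and SAM 20 uM, 2 h RT. Step 3: anti-H3K9me1 antibody and AlphaScreen beads, 10 min, then plate read.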
JMJD2A Tudor: qHTS Assay for Inhibitors of JMJD2A-Tudor Domain. Lysine-specific demethylase 4A (Homo sapiens), O75164. AlphaScreen JMJD2A-Tudor / H3K4me3 peptide binding. Potency, µM (doses to about 114 µM), inactives show at the top dose activity change, negative = inhibition, actives largely listed as inhibitors. AID 504339, 2011. hit rate 4.4% among 390,000; also: % is scaled to controls: 0 for no effect and ±100 for the full control effect; nearly all actives have a fitted effect of over 50% in size
Target sequence (O75164 whole entry, looked up, the tested form may be a part): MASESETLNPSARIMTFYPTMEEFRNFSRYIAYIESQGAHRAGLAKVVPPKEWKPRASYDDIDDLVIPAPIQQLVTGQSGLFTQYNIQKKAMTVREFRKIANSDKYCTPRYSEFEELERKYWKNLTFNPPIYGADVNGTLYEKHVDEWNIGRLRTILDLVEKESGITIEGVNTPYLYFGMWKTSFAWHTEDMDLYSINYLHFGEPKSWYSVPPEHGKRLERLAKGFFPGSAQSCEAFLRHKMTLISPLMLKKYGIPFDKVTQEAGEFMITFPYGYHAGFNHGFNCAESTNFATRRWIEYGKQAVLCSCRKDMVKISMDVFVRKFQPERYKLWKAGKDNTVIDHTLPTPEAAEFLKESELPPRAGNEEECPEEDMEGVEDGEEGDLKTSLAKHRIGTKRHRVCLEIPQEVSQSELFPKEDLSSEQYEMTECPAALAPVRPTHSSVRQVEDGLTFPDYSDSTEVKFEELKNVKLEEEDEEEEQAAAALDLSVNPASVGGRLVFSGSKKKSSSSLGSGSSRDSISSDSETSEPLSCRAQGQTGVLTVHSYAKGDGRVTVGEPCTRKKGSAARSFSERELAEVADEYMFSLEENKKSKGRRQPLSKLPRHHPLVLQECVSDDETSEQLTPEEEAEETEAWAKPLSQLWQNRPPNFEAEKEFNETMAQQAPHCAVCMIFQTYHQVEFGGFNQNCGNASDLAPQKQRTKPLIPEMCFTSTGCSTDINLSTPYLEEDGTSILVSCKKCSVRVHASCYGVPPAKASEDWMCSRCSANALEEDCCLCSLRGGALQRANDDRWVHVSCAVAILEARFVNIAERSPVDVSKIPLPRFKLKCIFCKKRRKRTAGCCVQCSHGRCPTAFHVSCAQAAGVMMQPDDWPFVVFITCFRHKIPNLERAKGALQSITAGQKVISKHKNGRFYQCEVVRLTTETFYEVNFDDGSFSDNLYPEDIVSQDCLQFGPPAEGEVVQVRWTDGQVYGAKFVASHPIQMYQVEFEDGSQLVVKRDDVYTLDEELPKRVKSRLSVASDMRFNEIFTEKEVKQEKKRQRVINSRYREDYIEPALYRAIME
Starred values were filed as active, the others as inactive; i = inactive; ? = inconclusive; nt = no result shown; [ ] = remark or other dose. In the library only some 9% were active in any assay of this set; here they are far more common. Calls follow the shape of the dose curve; as a rule, active = well fitted curve in the direction sought with a large enough effect; inconclusive = small, poorly fitted or top-dose-only effect, or another doubt; inactive = no such curve, though single readings can be large; an effect the other way counts as inactive or inconclusive. Potency is read from the fitted curve at half-maximal effect.

SMILES	BAZ2B block	PLK1 PBD block	12-LOX inh	HP1b binding inh	G9a inh	JMJD2A Tudor
COCCNC(=O)CCn1nc(-c2ccccc2)c2ccccc2c1=O	nt	nt	-30%	nt	nt	nt
Cc1ccc(C(=O)Nc2ccc3c(c2)OCO3)cc1	-36%	-3%	21%	-4%	?	-34%
COc1cccc(C2C(C#N)=C(N)SC(c3ccccc3)C2[N+](=O)[O-])c1 (configuration not stated)	50µM*	-7%	-13%	-13%	?	?
C[S+](=O)([O-])NC1CCN(C(=O)N2CC3CC(C2)[C@H]2CCCC(=O)N2C3)CC1 (some centres not stated)	nt	nt	23%	nt	nt	nt
CCOc1cc(C=NNC(=O)c2cccc(S(=O)(=O)N3CCCC3)c2)ccc1O	nt	-3%	13%	47%	nt	-28%
CCn1c(C)nc2cc(C(=O)N/N=C/c3cccc(O)c3O)ccc21	79µM*	0%	-3%	31%	-32%	79µM*
Cc1ccc(OCC(=O)N/N=C2/SCC(=O)N2Cc2ccccc2)cc1	-3%	0%	-7%	?	20%[59 µM]	-16%
N#C/C(=C/c1ccc(Br)o1)C(N)=S	?	nt	nt	nt	32µM*	nt
CCN(CC)c1ccc(/C=C2/SC(=O)N(C(C)C)C2=O)o1	?	55%	45µM*	5%	7.1µM*	?
CC(C)C[C@@H](CNCC(=O)[C@H](C)NC(=O)c1[nH]cnc1C(=O)N[C@@H](C)CN)NC(=O)c1nc[nH]c1C(=O)N[C@@H](CC(=O)O)C(=O)O	nt	?	6%	?	nt	79µM*
Cn1c(CNC(=O)c2ccc(F)cc2)nc2ccccc21	-4%	27µM*	4%	?	8%	?
COc1ccc(N2CCN(C(=O)CCc3ccccc3OC)CC2)cc1	?	-14%	0%	-7%	79µM*	?
Cc1ccc(NC(=S)N/N=C2\CC(C)(C)Oc3ccc(O)cc32)cc1	0%	-1%	?	1%	20%[59 µM]	-32%
CC(C)C(CNC(=O)c1n[nH]c(=O)c2ccccc12)N1CCOCC1 (configuration not stated)	nt	nt	-43%	nt	nt	nt
CC(C)(C)NC(=S)NCc1ccco1	-9%	-7%	?	-4%	79µM*	-16%
C/C(=C(/CCO)SSCC1CCCO1)N(C=O)Cc1cnc(C)nc1N (configuration not stated)	6%	2%	-21%	55%	13µM*	-16%
C[C@@H]1NC(=O)N[C@@H]1CCCCCC(=O)O	nt	0%	13%	?	nt	1µM*
CCCn1nc2cc(C(=O)NC3CCc4ccccc43)ccc2c1OCC (configuration not stated)	4%	0%	-1%	49%	16%[59 µM]	-12%
COc1ccc(CC(=O)N/N=C/c2ccc(-c3cccc(C(=O)O)c3)o2)cc1OC	-39%	-14%	1%	10%	40µM*	-25%
CC(/C=C1\SC(=Nc2cccnc2)NC1=O)=C\c1ccccc1	-10%	27µM*	i	-16%	nt	79µM*
COCCNC(=S)Nc1ccc2[nH]c(=O)[nH]c2c1	-22%	-16%	-20%	-2%	18µM*	-10%
COc1ccc(NS(=O)(=O)c2cccc(C(=O)NNC(=O)c3cncc(Br)c3)c2)cc1	7%	3%	0%	30%	-29%	-11%
Cc1ccc(SCC(=O)Nc2ccc3c(c2)C(=O)NC3=O)cc1	-13%	4%	-2%	51%	-23%	-12%
Cn1c(=O)c2c(nc3n2CCS3)n(C)c1=O	-2%	-9%	-4%	34%	5%	-7%
CCn1cc(Cl)c(C(=O)NNC(=O)CCn2cc([N+](=O)[O-])cn2)n1	-4%	-1%	21%	30%	-13%[59 µM]	-10%
